Screening data (PubChem BioAssay)
NPC1 promoter act: qHTS Assay for NPC1 Promoter Activators; Huh7 NPC1 promoter luciferase reporter, 24 h; Potency, µM (doses to about 9.22 µM), for the others: at the top dose activation, usual class: activators; 320,000 compounds, 2.4% hits; AID 485313, 2010; also: % of control where 0% means no effect; nearly all actives have a fitted effect of over 60% in size
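Stable NPC1-promoter luciferase Huh7 line; cpd (DMSO) 24 h, 37 °C, 5% CO2; Amplite luciferase reagent 10 min RT; luminescence readout. qHTS format.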
Luc counter: Counterscreen for Luciferase (Kinase-Glo TM) Inhibition; Potency, µM (highest dose often 38.3 µM), for inactives: at the highest dose activity change, negative = inhibition, hits mostly inhibitors; AID 1379, 2008; 200,000 compounds, 0.28% hits; Kinase-Glo luciferase, ATP luminescence, 8 min; also: % is scaled to controls: 0 for no effect and ±100 for the full control effect; nearly all actives have a fitted effect of over 60% in size
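Compounds were added to a substrate mix at pH 7.2 (50 mM imidazole, 10 uM ATP, within the enzyme's linear range), followed by Kinase-Glo detection reagent; luminescence was measured after 8 minutes at ambient temperature.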
Rab9 prom act: qHTS Assay for Rab9 Promoter Activators | Potency, µM (top dose mostly 9.22 µM), for the others: top-dose activation, negative = inhibition, most hits filed as activators | Huh7 Rab9 promoter-luciferase reporter, luminescence, 24 h | 320,000 compounds, 2.8% hits | AID 485297, 2010; also: % of control where 0% means no effect; nearly all actives have a fitted effect of over 60% in size
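Huh7 cells stably carrying Rab9 promoter–luciferase reporter, plated 1500 cells/well, compound added after 2 h and incubated 24 h at 37 °C; luciferase luminescence then read after 10 min with detection reagent.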
SMN2 splice up: qHTS Assay for Enhancers of SMN2 Splice Variant Expression; HEK293 SMN2-luciferase splicing reporter, luminescence, 30-36 h; Potency, µM (doses to about 46.1 µM), inactives show at the highest dose activity change, positive = activation, most hits filed as activators; 210,000 compounds, 2.8% hits; AID 1458, 2008; also: % of control where 0% means no effect; nearly all actives have a fitted effect of over 55% in size
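qHTS luciferase splicing reporter: luminescence rises when SMN2 exon 7 is included in transfected HEK293 cells. Compound exposure lasted 30-36 h at 37C, with 4.5 mM final sodium butyrate as control, followed by a ONE-Glo read.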
FLuc modulator: qHTS profiling assay for firefly luciferase inhibitor/activator using purifed enzyme and Km concentrations of substrates (counterscreen for miR-21 project). Luciferin 4-monooxygenase (Photinus pyralis), P08659. purified FLuc, Km substrates, luminescence inhibition. Potency, µM (highest dose often 57.5 µM), inactives show at the top dose activity change, negative = inhibition, usual class: inhibitors. 360,000 compounds, 6.9% hits. AID 588342, 2011;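 also: plate controls were vehicle for no effect and reference inhibitor for full effect; nearly all actives have a fitted effect of over 55% in size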
Target sequence (P08659 whole entry, looked up): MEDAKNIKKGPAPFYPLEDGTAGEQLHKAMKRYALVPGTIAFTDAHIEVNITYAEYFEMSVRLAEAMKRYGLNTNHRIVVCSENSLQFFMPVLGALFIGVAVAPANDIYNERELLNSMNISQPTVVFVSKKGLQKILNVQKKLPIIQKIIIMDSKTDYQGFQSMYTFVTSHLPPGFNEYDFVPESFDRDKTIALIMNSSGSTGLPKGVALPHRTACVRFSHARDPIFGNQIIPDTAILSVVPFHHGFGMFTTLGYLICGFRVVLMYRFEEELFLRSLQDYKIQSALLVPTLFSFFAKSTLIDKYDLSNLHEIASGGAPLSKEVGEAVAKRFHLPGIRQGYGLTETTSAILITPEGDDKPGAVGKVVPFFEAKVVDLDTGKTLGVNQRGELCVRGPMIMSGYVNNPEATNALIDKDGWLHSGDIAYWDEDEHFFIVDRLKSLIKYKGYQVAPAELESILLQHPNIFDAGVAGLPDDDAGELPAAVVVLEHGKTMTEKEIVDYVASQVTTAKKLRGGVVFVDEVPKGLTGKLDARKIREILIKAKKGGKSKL
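Purified P. pyralis luciferase, 10 nM final, with Km-level 10 uM D-luciferin and 10 uM ATP in 50 mM Tris acetate pH 7.5, 10 mM Mg acetate, 0.01% Tween-20, 0.05% BSA; 6-point qHTS titration about 60 µM downward; luminescence read.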
ELG1 genotox: qHTS screen for small molecules that induce genotoxicity in human embryonic kidney (HEK293T) cells expressing luciferase-tagged ELG1. HEK293T ELG1-luciferase reporter, luminescence, 16 h. Potency, µM (series often up to 46 µM), without a hit: at the top dose activity change, positive = activation, usual class: activators. 330,000 compounds, 1.3% hits. AID 504466, 2011; also: % of control where 0% means no effect; nearly all actives have a fitted effect of over 60% in size
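Cells (2,000/well) expressing the ELG1-luciferase fusion are dosed by pin tool and kept 16 hr at 37 °C, 5% CO2. Signal comes from ONE-Glo luciferase reagent after 30 min at room temperature.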
Numbers without * were called inactive; ? = inconclusive; nt = no result shown; [ ] = remark or other dose. In the library only some 7.5% were active in any assay of this set; here they are far more common. Calls follow the shape of the dose curve; as a rule, active = well fitted curve in the direction sought with a large enough effect; inconclusive = small, poorly fitted or top-dose-only effect, or another doubt; inactive = no such curve, though single readings can be large; an effect the other way counts as inactive or inconclusive. Potency is read from the fitted curve at half-maximal effect.

SMILES	NPC1 promoter act	Luc counter	Rab9 prom act	SMN2 splice up	FLuc modulator	ELG1 genotox
COC(=O)Cn1ncn2c(cc3oc(C)cc32)c1=O	?	-2%	2.5µM*	?	15µM*	?
Cc1cc(Br)ccc1NC(=O)CSc1c2c(nc3ccccc13)CCC2	nt	nt	nt	-34%	-12%	nt
CCOC(=O)c1c(C)oc2nc(C)nc(NCCCN3CCN(c4cc(C)ccc4C)CC3)c12	nt	nt	nt	nt	0%	nt
COc1ccc(C2/C(=C(/O)c3ccc(Br)cc3)C(=O)C(=O)N2C)cc1 (stereo unspecified)	0%	nt	5%	nt	-2%	-1%
COc1ccc(-c2cc(C(=O)Nc3ccc(S(=O)(=O)Nc4ncccn4)cc3)c3ccccc3n2)cc1	4%	nt	3%	nt	4.8µM*	15%
COc1ccc(NC(=S)Nc2cccnc2)c(OC)c1	-1%	1%	1%	15%	-8%	9%
O=C(Nc1cccc(Cl)c1)Nc1nc(-c2ccccc2)cs1	7%	2%	-2%	-36%	-4%	-1%
Cc1ccc(CSCC(=O)Nc2ccc(N3CCOCC3)cc2N2CCOCC2)cc1	-1%	nt	-4%	nt	1%	1%
COc1cc(OC)cc(-c2cc(NC(C)=O)n[nH]2)c1	2%	6%	-2%	13%	?	10%
Cc1cc(C)c(-c2csc(NC(=O)C3=COCCO3)n2)cc1C	13%	nt	8%	nt	19µM*	1%
Oc1ccc(/C=N/Nc2ncc(Br)cn2)c(O)c1	?	1%	?	-23%	11µM*	15µM*
O=C(COc1ccc(Cl)cc1)Nc1cccc(S(=O)(=O)NCc2ccco2)c1	-2%	nt	1%	nt	17µM*	-1%
Cc1cccc(NC(=O)Cn2c(=O)n(CCCS(=O)(=O)C3CCCCC3)c(=O)c3ccccc32)c1	nt	nt	nt	1%	-6%	nt
COC(=O)C(CO)NC(=O)C1CCCN1C(=O)CNC(=O)OCc1ccccc1 (stereo unspecified)	2%	nt	-5%[1.84 µM]	nt	3%	-1%
CCCOC(=O)CSc1ncnc2sc3c(c12)CCC(C)C3 (stereo unspecified)	nt	nt	nt	-1%	8.5µM*	nt
COc1ccc(OC)c2c1cc(C(=O)N[C@@H](C)C(=O)N[C@@H](C(=O)O)c1ccccc1)n2C	-5%	nt	0%	nt	1%	1%
COc1ccc(OC)c(C(=O)CSc2nnnn2C)c1	18%	-4%	5%	1%	-1%	-2%
CN(Cc1ccccc1)C(=O)Nc1ccc2c(c1)N(C)C(=O)c1ccccc1S2	nt	nt	nt	nt	1%	nt
COc1cccc(C(=O)Nc2cccc(C(=O)OCc3cc(=O)n4nc(C5CC5)sc4n3)c2)c1	nt	nt	nt	nt	-18%	nt
O=C(NCCCN1CCCC1=O)C(=O)Nc1cccc(F)c1	?	nt	3.2µM*	nt	17µM*	?
Cc1cc(NS(=O)(=O)c2ccc(Nc3nc(-c4ccc(O)cc4)cs3)cc2)no1	-20%	5%	-9%	12%	24µM*	0%
Cc1cc(C)cc(NC(=O)c2oc3ccc4c(c3c2C)C(=O)CC(C)(C)O4)c1	nt	nt	nt	nt	0.76µM*	nt
COc1ccccc1NC(=O)CSc1nnc(-c2nonc2NC(C)=O)n1-c1ccccc1	nt	nt	nt	nt	-1%	nt
O=C(N/N=C/c1ccncc1)c1cccc(N/N=C/c2ccncc2)c1	3.5µM*	2%	?	?	11µM*	-2%
COCCNC(=O)/C(C#N)=C/c1ccc(SC)cc1	-5%	-1%	-1%	1%	19µM*	?
SMILES	NPC1 promoter act	Luc counter	Rab9 prom act	SMN2 splice up	FLuc modulator	ELG1 genotox
O=[N+]([O-])c1ccc(C(=S)N2CCCC2)cc1	0%	-1%	-3%	2%	-3%	5%
Oc1c(-c2cc(-c3ccco3)[nH]n2)ccc2ccccc12	3.2µM*	-2%	3.2µM*	14µM*	?	?
COc1ccc(/C=N/NC(=O)c2cccc(NC(=O)c3ccc(Cl)cc3)c2)c(OC)c1	24%	0%	?	?	2.7µM*	3%
OC[C@@H]1O[C@H](n2cnc3c(/C=C(\O)c4ccccc4)ncnc32)[C@H](O)[C@@H]1O	nt	-7%[7.66 µM]	nt	-1%[9.22 µM]	nt	nt
O=C(NNC(=O)c1ccc(Cl)cc1Cl)c1ccncc1	2%	0%	0%	?	13µM*	7%
Fc1ccc(COc2cccc3cccnc23)cc1	?	-3%	?	29%	17µM*	?
O=C(O)CCSCC(=O)c1ccc2c(c1)OCCO2	16%	12%	-6%	?	11µM*	23%
O=C(O)/C(=N/NC(=O)c1ccc(Cl)cc1)c1ccccc1	-5%	nt	2%	nt	17µM*	7%
COc1ccc(Cc2nc(C(=O)Nc3ccccc3)cs2)cc1	?	-1%	22%	-67%	19µM*	0%
CC(C)n1cc(NC(=O)COc2ccccc2Cl)cn1	-4%	nt	5%	nt	-4%	3%
O=S(=O)(c1ccc(Cl)c(NC(=S)N/N=C/c2ccc(O)cc2)c1)N1CCOCC1	-7%	-1%	1%	-63%	17µM*	-6%
Cc1cc(C)c(NC(=O)c2cc3c(=O)n4ccccc4nc3n2C)c(C)c1	nt	nt	nt	nt	-3%	nt
Cc1csc(NC(=O)Nc2cccc(Cl)c2)n1	?	0%	?	11µM*	5.4µM*	?
COc1ccc(/C=C/C(=O)Nc2ccc(Cl)c(Cl)c2)cc1	nt	nt	nt	6%	4.8µM*	nt
O=C(Nc1nccs1)c1ccc(NC(=O)c2ccco2)cc1	4µM*	-3%	2.8µM*	?	17µM*	?
O=C(NC1CCCC1)c1cc(-c2ccc(Cl)cc2)on1	1.4µM*	nt	1.8µM*	nt	2.7µM*	4.6µM*
CNc1cc(CSc2ccc(Cl)cc2)nc(C)n1	?	1%	2.2µM*	?	17µM*	18%
CCCCNc1nc(Oc2ccc(=O)n(-c3ccccc3)n2)nc(N(C)C)n1	nt	nt	nt	-11%	-10%	nt
COc1cccc(/C=N/Nc2cc(-n3nc(C)cc3-c3ccccc3)ncn2)c1O	-32%	2%	-44%	-107%	13%	-11%
O=C(CSc1nnc(-c2ccco2)o1)c1ccccc1	?	-3%	?	6%	?	8%
CCC(Oc1ccccc1)C(=O)Nc1ccc(-c2nnc(-c3ccco3)o2)cc1 (stereo unspecified)	?	4%	?	11µM*	-12%	11%
CCOc1ccc(C2C(=O)N(C3CCCCCC3)CC(=O)N2CCc2ccc(Cl)cc2)cc1OC (stereo unspecified)	nt	nt	nt	nt	-4%	nt
COc1nc(N)nc(NC23CC4CC(CC(C4)C2)C3)n1	7%	-3%	5%	28%	5.4µM*	?
COc1cccc(/C=N/NC(=O)c2cc(-c3cccn3C)n[nH]2)c1O	-28%	-2%	-43%	-96%	27µM*	6%
CCN(c1ccccc1)S(=O)(=O)c1ccc(Cl)c(NC(=O)CNCc2ccccc2OC)c1	nt	nt	nt	nt	nt	-13%
